Compounds with a hit are over-represented: about 7.8% of the library has one in this group of screens.
MITF inh – MITF inhibition. TRPM1 promoter luciferase, luminescence, 24 h. inhibition, % (concentration not given with the values). actives 0.28% (n = 37,000). AID 2240; in the data active = inhibition above about 85%; inconclusive = no clear call, values can overlap the other calls; inactive = below about 68%;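 note: human melanocyte line stably carrying TRPM1 promoter luciferase reporter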
NOMO-1 viab – STK33 inhibitor candidate reducing NOMO-1 cell viability; NOMO-1 AML viability, CellTiter-Glo luminescence, 72 h; actives 7.5% (n = 37,000); AID 2330; inhibition, % (test concentration not listed); in the data active = inhibition above about 80%; inconclusive = no clear call, values can overlap the other calls
Shh pathway inh – blocks Sonic Hedgehog signaling. Shh-LIGHT2 Gli-luciferase reporter, 30 h. inhibition, % (concentration not given with the values). actives 2.1% (n = 22,000). AID 2313;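 active = mean inhibition across valid replicates above about 65%, limit read from the data; inconclusive = mean under the limit, yet half or more replicates past it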;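 note: pathway switched on by Shh-conditioned medium diluted 1 in 25 in low serum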
Active calls of the source: *; ? = inconclusive; nt = not tested or not shown.

SMILES | MITF inh | NOMO-1 viab | Shh pathway inh
CN1CCN(CC(=O)N2N=C(c3c(-c4ccccc4)c4cc(Cl)ccc4[nH]c3=O)CC2c2ccccc2)CC1 (stereo unspecified) | 1 | 124* | nt
COC(=O)c1ccc(C)c(NC(=O)CN(c2ccc(Cl)c(Cl)c2)S(C)(=O)=O)c1 | 22 | 108* | nt
Cc1cc(C)c(OCC(=O)Nc2ncc(I)cc2C)c(Cl)c1 | -27 | 4 | nt
O=C(CN1C(=O)C2C3C=CC(C4CC34)C2C1=O)Nc1ccc(Oc2ccc(Br)cc2)cc1 (stereo unspecified) | 72 | 86* | nt
C[C@H](CO)N1C[C@H](C)[C@H](CN(C)Cc2ccccc2)Oc2ccc(NC(=O)Nc3ccccc3)cc2C1=O | -7 | 13 | nt
COc1ccc(NC(=O)Nc2cccc3c2O[C@H](CN(C)Cc2ccc(C(=O)Nc4ccccc4N)cc2)[C@@H](C)CN([C@H](C)CO)C3=O)cc1 | -11 | 128* | nt
NC(=O)c1c(NC(=O)C(Cc2ccccc2)N2C(=O)c3ccccc3C2=O)sc2c1CCCC2 (stereo unspecified) | -15 | 18 | nt
COc1cccc(C(=O)NC(c2ccccc2OC)c2c(O)ccc3ccccc23)c1 (stereo unspecified) | -12 | 2 | nt
Nc1cc(-c2ccccc2)ccc1O | -1 | 63 | nt
C[C@@H]1CN([C@@H](C)CO)C(=O)Cc2cc(NC(=O)NC3CCCCC3)ccc2O[C@@H]1CN(C)C(=O)Nc1ccc(C(F)(F)F)cc1 | -3 | 14 | -2
Nc1nc(Cl)nc2c1ncn2C1C[C@@H](O)C(CO)O1 (stereo partly specified) | 49 | 98* | 72*
C[C@@H]1CN([C@H](C)CO)C(=O)Cc2cc(NC(=O)Nc3ccc(C(F)(F)F)cc3)ccc2O[C@@H]1CN(C)Cc1ccc(C(F)(F)F)cc1 | 5 | 120* | 9
O=C(O)CN(c1cc(Cl)cc(Cl)c1)S(=O)(=O)c1ccccc1 | 7 | 1 | nt
CCn1c(SCC(=O)Nc2ccc(Cl)cc2Cl)nnc1-c1ccc(Cl)c(Cl)c1 | 5 | 21 | nt
O=c1c2c(nc3nc(NCc4cccc([N+](=O)[O-])c4)[nH]n13)CCC2 | -2 | 28 | nt
COc1ccc(S(=O)(=O)Nc2ccc3c(c2)C(=O)N([C@H](C)CO)C[C@H](C)[C@H](CN(C)S(=O)(=O)c2ccc(OC)cc2)OCCCC[C@@H](C)O3)cc1 | 22 | 38 | nt
N#CC1=C(SCC(=O)Nc2ccccc2C(=O)c2ccccc2)NC(=O)CC1c1ccccc1F (stereo unspecified) | 16 | -21 | nt
O=c1c(Cl)c(NCCc2ccccc2)cnn1-c1ccccc1 | -37 | -6 | 58
COc1ccc(CC(=O)Nc2ccc(NC(=O)c3ccco3)cc2)cc1OC | -21 | 114* | nt
C[C@@H]1CN([C@@H](C)CO)C(=O)Cc2cc(NC(=O)NC3CCCCC3)ccc2O[C@@H]1CN(C)Cc1ccccc1 | 3 | 4 | -6
CCOC(=O)c1c(NC(=O)CC2NCCNC2=O)sc2c1CCCC2 (stereo unspecified) | 8 | 1 | nt
CC(=O)c1cccc(NC(=O)CSc2nnc3c(n2)[nH]c2ccccc23)c1 | 55 | 59 | nt
Cc1cc(C)c(NC(=O)CSc2nnc(-c3cccnc3)s2)c([N+](=O)[O-])c1 | 25 | 32 | nt
C[C@H](CO)N1C[C@H](C)[C@H](CN(C)Cc2ccc(-c3ccccc3)cc2)Oc2ccc(NC(=O)Nc3ccc(C(F)(F)F)cc3)cc2C1=O | 4 | 92* | nt
C1=Cc2nonc2C2C=C(c3ccccc3)N=C12 (stereo unspecified) | 26 | 92* | 14
SMILES | MITF inh | NOMO-1 viab | Shh pathway inh
O=C1CC(Sc2nnc(-c3ccccc3O)o2)C(=O)N1c1ccccc1 (stereo unspecified) | -1 | 122* | nt
COc1cc2c(cc1NC(=O)CN(C)S(=O)(=O)c1ccc(Cl)cc1)oc1ccccc12 | -6 | 38 | nt
C[C@@H]1CN([C@H](C)CO)C(=O)Cc2cc(NC(=O)Nc3ccc(F)cc3)ccc2O[C@@H]1CN(C)CC1CCCCC1 | -10 | 100* | nt
CC(C)C1Cc2c(sc3nc(SCC(=O)Nc4ccc(Cl)cc4Cl)nc(N)c23)CO1 (stereo unspecified) | -27 | 38 | nt
Cc1ccc(S(=O)(=O)/C(C#N)=C/Nc2cc(C(F)(F)F)cc(C(F)(F)F)c2)cc1 | 26 | 89* | 101*
C[C@H](CO)N1C[C@H](C)[C@@H](CN(C)Cc2ccc(C(=O)Nc3ccccc3N)cc2)Oc2ccc(NC(=O)Cc3ccccc3)cc2C1=O | -18 | 4 | nt
COc1ccc(NC(=O)CSc2nc3ccc([N+](=O)[O-])cc3s2)cc1Cl | 43 | 19 | nt
CS(=O)(=O)N(CC(=O)Nc1ccc(Cl)c(C(F)(F)F)c1)c1cccc(C(F)(F)F)c1 | 27 | ? | nt
CCOC(=O)c1c(NC(C)=O)sc2c1CCCCC2 | 16 | 43 | -27
O=C(/C=C/c1ccccc1)CC(O)CCc1ccccc1 (stereo unspecified) | -7 | 26 | -17
COc1ccc(Oc2ccc(NC(=O)C(C)N3C(=O)C4C5C=CC(C6CC56)C4C3=O)cc2)cc1 (stereo unspecified) | 26 | 18 | nt
O=C(COC(=O)c1ccc(Br)cc1)c1ccc(Br)cc1 | 2 | 19 | nt
C[C@@H]1CN([C@H](C)CO)C(=O)Cc2cc(NC(=O)Cc3ccccc3)ccc2O[C@H]1CN(C)Cc1ccc2c(c1)OCO2 | 6 | 7 | -9
Cc1ccc(-c2nc3ncccc3o2)cc1NC(=O)COc1ccc(C2CCCCC2)cc1 | 6 | 42 | nt
N#Cc1ccccc1NC(=O)CSc1ccccn1 | -28 | 27 | -24
Cc1ccc(NC(=O)C(=O)NCCc2c[nH]c3ccccc23)cc1Cl | 25 | 41 | nt
Cc1cccc(NC(c2ccccc2[N+](=O)[O-])c2ccc3ccc(C)nc3c2O)n1 (stereo unspecified) | 53 | 121* | nt
O=C1NC(=O)C(=Cc2ccc(-c3ccccc3)o2)C(=O)N1 | 2 | 126* | -5
COc1ccc(NC(=O)CSc2nc(C)cc(=O)[nH]2)c(OC)c1 | -9 | 0 | nt
Cc1ccc(NC(=O)CSc2nnc(-c3ccccc3)n2-c2ccccc2)c(Br)c1 | 19 | 13 | nt
C[C@@H]1CCCCO[C@@H](CN(C)Cc2ccc(Cl)c(Cl)c2)[C@@H](C)CN([C@H](C)CO)C(=O)c2cc(NC(=O)C3CCCCC3)ccc2O1 | 50 | 114* | nt
C[C@@H]1CN([C@@H](C)CO)C(=O)c2cccc(NC(=O)C3CCCCC3)c2O[C@@H]1CN(C)Cc1ccc(Cl)c(Cl)c1 | 47 | 96* | 31
C[C@@H]1CN([C@H](C)CO)C(=O)Cc2cc(NC(=O)CCC(F)(F)F)ccc2O[C@@H]1CN(C)Cc1ccc(Oc2ccccc2)cc1 | 37 | 84* | ?
COc1ccc(S(=O)(=O)Nc2ccc3c(c2)C(=O)N([C@H](C)CO)C[C@@H](C)[C@@H](CN(C)Cc2ccc(C(=O)Nc4ccccc4N)cc2)O3)cc1 | 21 | 108* | nt
COC(=O)CN(c1ccc2c(c1)OCCO2)S(C)(=O)=O | -3 | 46 | nt
O=C(Nc1sc2c(c1C(=O)NCc1ccco1)CCCC2)c1sc2ccccc2c1Cl | -18 | 70 | nt
C[C@@H]1CCCCO[C@@H](CN(C)Cc2ccc(C(F)(F)F)cc2)[C@@H](C)CN([C@H](C)CO)C(=O)c2cc(NC(=O)NC3CCCCC3)ccc2O1 | 32 | ? | 4
O=C(COc1ccc2c(-c3ccccc3)cc(=O)oc2c1)Nc1cc(C(F)(F)F)ccc1Cl | 13 | ? | nt

Source: PubChem
